Assay outcomes (PubChem BioAssay)
An excerpt weighted towards active compounds, which were near 4.6% of everything screened.
NALP3 yeast inh: inhibitors of NALP3 inflammasome in yeast; Yeast reconstituted NLRP3/ASC/caspase-1, beta-gal luminescence, 24 h; inhibition, % at 10 µM; hit rate 0.39% among 330,000; AID 2825;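 active = inhibition of 50% or more; inactive = inhibition below 50%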;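 also: plate controls were induced DMSO wells for no effect and uninduced yeast grown without galactose for full effect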
PfHsp90 set2: inhibits growth of yeast expressing Plasmodium falciparum Hsp90; S. cerevisiae expressing PfHsp90, BacTiter-Glo ATP, 48 h; yeast lacking PDR1 and PDR3 efflux regulators; inhibition, % at 9.4 µM; hit rate 0.32% among 310,000; AID 504621;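 active = every replicate shows inhibition above about 80%, whatever the replicate mean, limit read from the data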;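 also: 0% = DMSO neutral controls and 100% = 20 µM radicicol positive controls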
tim23-1 inh: growth inhibitors of tim23-1 mutant yeast | hit rate 1.3% among 330,000 | AID 463212 | inhibition, % at 20 µM | S. cerevisiae tim23-1 growth, BacTiter-Glo luminescence, 24 h;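 active = growth inhibition of the mutant yeast at or above 50%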;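 also: temperature-sensitive mutant grown at 25 °C; plate controls were DMSO-treated mutant yeast for no effect and medium wells lacking yeast for full effect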
SKKanGAS inh: blocks kanamycin growth of S. pyogenes SKKanGAS strain. inhibition, % at 7.5 µM. AID 1662. hit rate 1.3% among 300,000. BacTiter-Glo, 6 h;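 active = mean replicate score, as percent of positive control median, at least 50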;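 also: strain carries kanamycin resistance gene driven by streptokinase promoter and grows in 40 µg/ml kanamycin; loss of luminescence reflects streptokinase promoter inhibition or plain growth inhibition; 0% = median of DMSO wells and 100% = positive control at its reference dose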
tim10-1 inh: inhibits growth of tim10-1 mutant yeast; S. cerevisiae tim10-1 ts strain growth, BacTiter-Glo, 24 h; inhibition, % at 20 µM; hit rate 2.2% among 330,000;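 active = inhibition of at least 40%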;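 also: mutant grown at 25 °C; 0% = DMSO wells with yeast and 100% = wells holding no yeast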
TIM10 inh: growth inhibitors of TIM10 yeast strain; hit rate 1.4% among 330,000; S. cerevisiae TIM10 strain growth, BacTiter-Glo luminescence, 24 h; inhibition, % at 10 µM;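 active = inhibition of 40% or more at the single tested concentration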;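 also: wild-type TIM10 isogenic control strain grown at permissive 25 °C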
tim10-1 confirm: tim10-1 yeast growth inhibition, confirmed | shares compounds with tim10-1 inh | inhibition, % at 20 µM | hit rate 56% among 7,400 | S. cerevisiae tim10-1 ts strain growth, BacTiter-Glo, 24 h | AID 463213;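 active = inhibition of yeast growth at or above a set limit in either of two repeat tests at 20 µM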;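 also: tim10-1 mutant grown at permissive 25 °C to find synthetic lethal compounds; 0% = DMSO yeast wells and 100% = medium wells without yeast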
Numbers without * were called inactive; x = not tested or not shown.

SMILES	NALP3 yeast inh	PfHsp90 set2	tim23-1 inh	SKKanGAS inh	tim10-1 inh	TIM10 inh	tim10-1 confirm
COCCNC(=O)CNC(=S)N(CCCN1CCOCC1)Cc1cccs1	-3	0	0	0	12	-29	x
O=C(c1ccc(CS(=O)Cc2ccc(Cl)cc2)o1)N1CCN(c2ccc(F)cc2)CC1 (stereo not drawn)	0	4	18	9	30	7	x
CC1CC(C)(C)NC(=S)N1CC(=O)NCc1ccc2c(c1)OCO2 (stereo not drawn)	-2	x	0	0	10	-24	x
CCOC(=O)c1cn2nc(-c3ccc(OC)cc3)cc2nc1C1CCN(C(=O)OC(C)(C)C)CC1	17	57	27	23	36	-2	x
O=C(Nc1ccccn1)c1c(O)c2cccc3c2n(c1=O)CCC3	19	7	-6	23	-15	24	x
Cc1cccc(N/C=C/c2onc(C)c2[N+](=O)[O-])c1	16	7	1	-3	13	5	x
O=C(CCCc1nc(-c2ccccc2Cl)no1)NC1CCCC1	6	1	12	-8	29	-1	x
CCCn1c(C(C)NC(=O)c2ccccc2)nc2ccccc21 (stereo not drawn)	x	32	x	5	x	x	x
CCN(CC)S(=O)(=O)c1ccc(/C=C/C(=O)NC2CCCCC2)cc1	6	-1	32	8	44*	20	28
Cc1ccc(C(=O)Nc2cccc(-c3ccc(N4CCOCC4)nn3)c2)cc1	5	x	5	-3	7	8	x
CCc1ccccc1OCC(=O)Nc1nc(-c2cccnc2)cs1	16	75	29	102*	40	7	29
CCN1C(=O)/C(=C/N(C)C)c2ccccc21	4	x	-2	5	15	-11	x
O=[N+]([O-])c1ccc(N2CCN(c3ccc(Cl)nn3)CC2)cc1NC1CC1	3	x	8	-4	6	7	x
Cc1ccc(OCCNc2cc(N3CCN(CCO)CC3)ccc2[N+](=O)[O-])cc1C	16	25	35	3	43*	17	23
CC(=O)N(C(C)=O)c1c(C#N)c(C)n(-c2ccccc2)c1C(=O)c1ccccc1	19	3	37	8	41*	20	20
CCOc1cc(/C=C2/NC(=O)N(Cc3ccccc3F)C2=O)ccc1O	8	8	15	1	33	13	x
Clc1ccc(CSc2nnc(-c3ccccn3)n2Cc2ccco2)c(Cl)c1	0	1	35	10	29	8	x
N/C(=N\OC(=O)CCC1CCCCC1)c1cccnc1	-8	-16	27	1	46*	17	38*
O=[N+]([O-])c1cccc(-c2nn(-c3ccccc3)cc2CO)c1	16	-10	42	1	40*	0	41*
COCC(=O)Nc1cc(Cl)ccc1C	-3	-21	1	8	6	0	x
CC(C)(C)n1nnnc1C(c1cccs1)N(Cc1ccccc1)Cc1cccnc1 (stereo not drawn)	-28	-2	34	-1	22	15	x
O=c1cc(O)c2c(=O)n(C3CCCCC3)c3ccccc3c2o1	24	x	14	27	20	-11	x
Cc1nc2ccccc2c2oc(C(=O)N3CC(C)CC(C)C3)cc12 (stereo not drawn)	5	-29	42	14	52*	5	-9
CCOc1c2c(nc3ccc(Cl)cc13)CCC2	16	15	35	-4	41*	7	32*
COc1ccc2nc(NC(=O)C3CC(=O)N(c4ccc5c(c4)OCCO5)C3)sc2c1 (stereo not drawn)	12	-3	39	x	21	6	x
SMILES	NALP3 yeast inh	PfHsp90 set2	tim23-1 inh	SKKanGAS inh	tim10-1 inh	TIM10 inh	tim10-1 confirm
O=C(c1cc2c(s1)CCCC2)N1CCN(S(=O)(=O)c2ccccc2C(F)(F)F)CC1	13	-22	35	-24	41*	13	29
S=C(NCc1ccc(Cl)cc1)NCc1ccco1	7	-4	12	14	13	5	x
O=C1c2cccc(Cl)c2C(=O)c2c1cccc2N1CCCC1	27	19	42	5	53*	38	38*
O=c1c2cn[nH]c2nc(SCc2ccccc2F)n1-c1ccc(Br)cc1	8	-17	39	5	42*	23	23
O=C(Cc1ccc(S(=O)(=O)N2CCOCC2)s1)Nc1cc(Cl)ccc1Cl	-2	-5	34	x	44*	23	36*
CCOC(=O)Nc1ccc2nc(Sc3ccc(Cl)cc3)sc2c1	17	-1	27	24	42*	20	33*
Cc1nc(NC(=O)c2ccccc2)sc1-c1csc(NCc2ccccc2)n1	5	-28	43	17	24	19	x
CC(C)c1cc(-c2n[nH]c(=S)n2Cc2ccccc2)cs1	33	2	35	-3	47*	29	27
Cc1nc(CC(C)C)cc(C(=O)N2CCCC(CNS(=O)(=O)c3cccs3)C2)n1 (stereo not drawn)	7	-7	-2	6	-1	-2	x
O=C(N=C1SCC(=O)N1c1ccccc1Cl)c1ccccc1	19	8	35	-2	42*	8	24
O=C(NC(NNc1ccc([N+](=O)[O-])cc1)(C(F)(F)F)C(F)(F)F)c1ccc(Cl)cc1	13	-39	37	33	64*	35	51*
CCCCCC(O)CCCC(=O)O (stereo not drawn)	x	5	x	x	x	x	x
C/C(CC(=O)Nc1ccc(N(C)C)cc1)=N\NC(=O)c1ccc(C(C)(C)C)cc1	16	10	38	10	53*	21	33*
CCCc1ccc2oc(C(=O)N(Cc3nccn3C)C(C)C)c(C)c2c1	23	9	29	-10	43*	19	-17
O=[N+]([O-])c1cc(/C=N/O)ccc1SCc1ccccc1Cl	14	x	16	18	47*	35	22
Cc1cccc(-n2c(-c3ccco3)n[nH]c2=S)c1	1	9	18	23	16	3	x
COc1ccc(-c2cc(N3CCCC3)n3ncnc3n2)cc1	11	-25	31	2	29	19	x
COc1cc(C(=O)OCc2csc(CC(=O)Nc3ccccc3C)n2)ccc1OCC(C)C	19	31	12	x	22	8	x
Nc1nc(-c2ccc(F)cc2)cs1	13	-11	22	-8	-2	1	x
CCN(Cc1nc2ccccc2c(=O)[nH]1)C(=O)COc1ccccc1Cc1ccccc1	4	-27	36	x	17	-8	x
COc1ccccc1-n1c(SCC(=O)c2ccc(O)cc2O)nc2cc([N+](=O)[O-])ccc21	17	-43	39	-8	41*	4	29
